Experiments:
Assay in all cases: PBM binding z-score (relative to random genomic background probes); higher = stronger binding; sequences stand for … in GC…GCGATTGACAGCGTAGAATGAAGG
[1] = test system: FXR:RXRa (NR concentration 270 nM, RXRa partner concentration 90 nM)
How it was run: (§1)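 Random background probes are the reference for binding z-scores. These scores derive from regression-normalized fluorescence on custom Agilent 4×180K protein-binding microarrays incubated 1 h with ligand-free nuclear receptor dimers. Binding was detected with antibodies against each partner (one per run).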

[2] = test system: LXRa:RXRa (NR concentration 270 nM, RXRa partner concentration 90 nM)
How it was run: as §1

[3] = test system: LXRa homodimer (NR concentration 270 nM)
How it was run: as §1

[4] = test system: LXRb:RXRa (NR concentration 270 nM, RXRa partner concentration 90 nM)
How it was run: as §1

[5] = test system: LXRb homodimer (NR concentration 270 nM)
How it was run: as §1

[6] = test system: PPARa:RXRa (NR concentration 270 nM, RXRa partner concentration 90 nM)
How it was run: as §1

[7] = test system: PPARg:RXRa (NR concentration 180 nM, RXRa partner concentration 90 nM)
How it was run: as §1

[8] = test system: PPARg:RXRa 270nM:90nM, anti-RXR (NR concentration 270 nM, RXRa partner concentration 90 nM)
How it was run: as §1

[9] = test system: PPARg:RXRa 30nM:10nM, anti-RXR (NR concentration 30 nM, RXRa partner concentration 10 nM)
How it was run: as §1

[10] = test system: PPARg:RXRa 90nM:30nM, anti-RXR (NR concentration 90 nM, RXRa partner concentration 30 nM)
How it was run: as §1

[11] = test system: PPARg:RXRa DBDmut IVT, anti-RXR (DBD mutation: RXRa K156A/R161A, NR concentration 270 nM, RXRa partner concentration 90 nM)
How it was run: as §1

[12] = test system: PPARg:RXRa IVT, anti-PPARg (NR concentration 270 nM, RXRa partner concentration 90 nM)
How it was run: as §1

[13] = test system: PPARg DBDmut:RXRa IVT, anti-PPARg (DBD mutation: PPARg1 K132A/R137A, NR concentration 270 nM, RXRa partner concentration 90 nM)
How it was run: as §1

[14] = test system: PPARg DBDmut IVT, anti-PPARg (DBD mutation: PPARg1 K132A/R137A, NR concentration 270 nM)
How it was run: as §1

[15] = test system: PPARg homodimer (NR concentration 180 nM)
How it was run: as §1

[16] = test system: PXR:RXRa (NR concentration 270 nM, RXRa partner concentration 90 nM)
How it was run: as §1

[17] = test system: PXR homodimer (NR concentration 270 nM)
How it was run: as §1

[18] = test system: RARa:RXR (NR concentration 270 nM, RXRa partner concentration 90 nM)
How it was run: as §1

[19] = test system: RARa homodimer (NR concentration 270 nM)
How it was run: as §1

[20] = test system: RARb:RXRa (NR concentration 270 nM, RXRa partner concentration 90 nM)
How it was run: as §1

Sequence | PBM binding z-score [1] | PBM binding z-score [2] | PBM binding z-score [3] | PBM binding z-score [4] | PBM binding z-score [5] | PBM binding z-score [6] | PBM binding z-score [7] | PBM binding z-score [8] | PBM binding z-score [9] | PBM binding z-score [10] | PBM binding z-score [11] | PBM binding z-score [12] | PBM binding z-score [13] | PBM binding z-score [14] | PBM binding z-score [15] | PBM binding z-score [16] | PBM binding z-score [17] | PBM binding z-score [18] | PBM binding z-score [19] | PBM binding z-score [20]
CAAACTAGGTCACCGGAAGGTCAAATTCCGCATG | 6.25 | 6.28 | 5.9 | 5.82 | 1.95 | 6.06 | 9.94 | 8.01 | 6.22 | 7.81 | 8.5 | 8.8 | 3.05 | 2.87 | 7.39 | 6.11 | 2.46 | 7.62 | 3.35 | 5.12
ACTAGCAGGCCAAGGGTCACTCAGGATTAGTCCG | 2.7 | 2.61 | 0.0255 | 2.69 | -0.237 | 4.39 | 7.87 | 7.62 | 6.72 | 8.16 | 1.05 | 3.72 | -0.273 | -0.162 | 4.08 | 3.21 | -0.196 | 4.33 | 0.739 | 3.59
TCTGGGAGGACACGAAAGGTCAGAGCTCGACATC | 3.35 | 4.18 | 3.31 | 3.11 | 0.345 | 3.51 | 1.49 | 2.81 | 1.88 | 2.34 | 1.27 | 1.89 | 0.0227 | -0.425 | 2.76 | 4.23 | 0.802 | 4.77 | 1.17 | 4.34
GCGACTGGGCCATCAGCAGGTTACCATAACTTAA | -0.78 | -0.767 | -0.789 | -0.559 | -1.23 | 0.242 | 0.386 | -0.176 | -0.886 | -0.265 | 2.78 | 2.04 | -0.993 | -1.45 | -0.551 | -0.569 | -0.71 | -0.295 | -0.835 | 0.195
CCTAGTCGGTCAAGGTCACACACGCTATAGGTAC | 4.93 | 4.51 | 2.64 | 3.94 | 1.16 | 4.61 | 4.76 | 4.67 | 2.13 | 3.88 | 4.58 | 5.27 | 0.742 | 0.895 | 3.81 | 4.4 | 1.97 | 4.9 | 2.62 | 4.51
AGAATGAGATTAAGATCAGGGAAACAGAATACAT | -0.282 | -0.601 | -0.0604 | -0.466 | -0.594 | -0.494 | 0.75 | -0.304 | 0.17 | -0.228 | -0.828 | -0.427 | 0.0625 | 0.018 | 0.131 | -0.366 | 0.121 | -0.347 | -0.129 | -1.06
AGAATGAGTTTAAGATCAGGGAAACAGAATACAT | -0.0291 | -0.0527 | -0.102 | -0.0907 | -0.243 | -0.0432 | 0.814 | -0.0778 | 0.203 | 0.0165 | -0.319 | -0.227 | 0.514 | 0.367 | 0.191 | 0.341 | 0.729 | 0.163 | 0.965 | 0.406
ACAGACAGGTGAGTGAACGTAACTCAGCTGGACG | -0.265 | -0.366 | -0.561 | -0.436 | -0.532 | -0.0939 | 0.744 | -0.203 | -0.222 | -0.308 | 0.689 | 0.457 | 0.319 | -1.39 | -0.743 | -0.554 | -0.547 | -0.741 | -0.186 | 0.247
ATATGTAGGTTAGCTGGGGTCATTCAGACTAGGC | 4.38 | 5.95 | 3.02 | 4.75 | 0.992 | 5.13 | 5.66 | 5.12 | 2.67 | 4.46 | 6.68 | 6.23 | 2.15 | 1.68 | 2.64 | 6.34 | 4.08 | 5.73 | 1.52 | 2.96
CAAACTAGGTCGCCGGAAGGTCAAAGTCCGCATG | 3.54 | 4.14 | 2.85 | 3.54 | 0.401 | 4.61 | 5.39 | 4.95 | 2.29 | 4.13 | 6.5 | 6.56 | 2.57 | 0.739 | 3.61 | 4.72 | 0.959 | 5.67 | 0.693 | 3.94
TCTTGTAGATCAAATGTTAAGAAAGCCGAAGCCT | 0.704 | 0.517 | -0.184 | 0.216 | 0.123 | 1.15 | 1.12 | 3.42 | 3.84 | 3.61 | 2.21 | 0.573 | 0.744 | 0.647 | 0.284 | 0.199 | 0.012 | 0.519 | 0.868 | -0.134
CTTTACGGGTCACTGACAGGTTATAGCATTTGGA | 5.62 | 5.09 | 1.02 | 3.91 | 0.469 | 5.46 | 5.06 | 5.14 | 2.12 | 4.01 | 4.85 | 4.95 | 0.913 | 1.44 | 2.33 | 3.9 | 0.619 | 5.01 | 0.972 | 4.14
CAAACTAGATCACCGGAAGGTCAAAGTCCGCATG | 3.07 | 3.21 | 3.33 | 3.19 | 1.2 | 3.85 | 2.04 | 2.62 | 0.824 | 1.84 | 3.34 | 3.13 | 0.538 | 0.366 | 2.31 | 3.54 | 1.53 | 3.99 | 1.63 | 3.21
TAGCCTAGGTCAGATCGGGCCAGGATACGCTATA | 1.61 | 1.02 | -0.706 | 0.308 | -0.62 | 1.68 | 0.718 | 0.623 | -0.241 | -0.042 | -0.033 | 1.22 | -0.531 | -0.442 | -0.135 | 0.771 | -0.663 | 0.816 | -1.26 | 3
GCGACTGGGGCAAAGTAGGTTACCATAAGGTTGG | 0.147 | 0.172 | -0.28 | 0.557 | -0.493 | 2.29 | 2.59 | 3.18 | 0.758 | 2.3 | 5.3 | 5.17 | -0.411 | -0.49 | -0.0778 | 0.322 | -0.231 | 0.681 | -0.558 | 1.21
